A short description of experiment [1]: qHTS assay to identify small molecule antagonists of the estrogen related receptor (ERR) signaling pathway from Tox21 library - cell viability counter screen (AID 1224834). Further: nearly all actives have a fitted effect of over 30% in size. Further: potency means the concentration at half of the fitted maximal effect. In a few lines:
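In this quantitative HTS format, ERR cells receive compounds in DMSO and are incubated for 17.5 h at 37 C. Live-cell protease activity is then detected with CellTiter-Fluor.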
Background: In qHTS, concentration-response curves come from the screen itself.

The target of experiment [2] is Luciferin 4-monooxygenase (Photinus pyralis) (UniProt P08659). In words: qHTS assay to identify small molecule inhibitors of firefly luciferase (AID 1224835). Further: nearly all actives have a fitted effect of over 25% in size. Further: potency means the concentration at half of the fitted maximal effect. In a few lines:
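Biochemical qHTS: compounds run as interplate titrations against purified firefly enzyme, with D-luciferin and ATP each at its KM concentration. Light output recorded by CCD imaging.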

Experiment [3] is described as follows: qHTS assay to identify small molecule antagonists of the estrogen related receptor signaling pathway with the pleiotropic PPARgamma coactivator (PGC) from Tox21 10K library - cell viability counter screen (AID 1224840; active means well fitted cell-killing curve with a large enough effect in the repeat runs, not every such curve was filed as active; further: nearly all actives have a fitted effect of over 40% in size; further: potency means the concentration at half of the fitted maximal effect). In short, it runs like this: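 Viability counter screen, PGC/ERR cells: 17.5 h compound exposure at 37 C, CellTiter-Fluor fluorescence endpoint.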

The nature of experiment [4]: qHTS assay to identify small molecule antagonists of the estrogen related receptor signaling pathway with the pleiotropic PPARgamma coactivator (PGC) from Tox21 10K library (AID 1224841; call rule not given here; further: actives are mostly falling curves and most rising ones were filed inactive; nearly all actives have a fitted effect of over 50% in size). In short, it runs like this: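 In the PGC/ERR line, DMSO solutions of test chemicals are pin-delivered to 2,000 cells/well six hours after dispensing. Following eighteen hours' incubation, One-Glo reagent is added and luminescence recorded.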

Experiment [5] is described as follows: qHTS assay to identify small molecule agonists of the estrogen related receptor signaling pathway with the pleiotropic PPARgamma coactivator (PGC) from Tox21 10K library (AID 1224842). Further: nearly all actives have a fitted effect of over 15% in size. In a few lines: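 PGC/ERR reporter cell line, 2,000 cells per well, incubated 6 h at 37 C before 23 nL compound in DMSO was added. After 18 h at 37 C, One-Glo luminescence read following 30 min at room temperature.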

A short description of experiment [6]: qHTS assay to identify small molecule agonists of the hypoxia (HIF-1) signaling pathway - cell viability counter screen (AID 1224844; calls by dose curve; further: nearly all actives have a fitted effect of over 50% in size). In a few lines: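 Same wells as the HIF-1 reporter screen; ME-180 cells carrying HRE-bla, 17 hr treatment at 37C; CellTiter-Glo luminescence read after 30 min at room temperature.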
Experiment [7] is described as follows: qHTS assay to identify small molecule agonists of H2AX (AID 1224845; active means well fitted activation curve with a large enough effect in the signal ratio in the repeat runs, not every such curve was filed as active; the % refers to the signal ratio). In short, it runs like this: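 Wild-type CHO-K1 cells, plated overnight, exposed 3hr at 37C to 15 concentrations (0.76% DMSO final). Lysed, then HTRF anti-pH2AX (S139) cryptate and anti-H2AX-d2 antibodies, 24 hr room temperature; 665/620 nm emission read.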
Experiment [8] can be described thus: qHTS assay to identify small molecule agonists of the hypoxia (HIF-1) signaling pathway (AID 1224846; active means well fitted activation curve with a large enough effect in the signal ratio in the repeat runs, not every such curve was filed as active; the % refers to the signal ratio). In short, it runs like this: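 In ME-180 cells bearing an HRE-bla construct, 17 h treatment with DMSO-dissolved compounds at 37C was followed by CCF4-AM loading to quantify reporter induction.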
Experiment [9] is described as follows: qHTS assay to identify small molecule agonists of H2AX - cell viability counter screen (AID 1224847; calls by dose curve; further: nearly all actives have a fitted effect of over 30% in size; further: potency means the concentration at half of the fitted maximal effect). In a few lines:
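Cells plated first: CHO-K1, 1000 per well in 10% FBS medium, incubated overnight at 37C. Then 15-point compound titration added (final DMSO 0.76%) for 3 hr. Finally CellTiter-Glo added and luminescence read.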

The nature of experiment [10]: qHTS assay to identify small molecule antagonists of the estrogen related receptor (ERR) signaling pathway from Tox21 library (AID 1224848). Further: nearly all actives have a fitted effect of over 50% in size. Further: potency means the concentration at half of the fitted maximal effect. In short, it runs like this: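 Quantitative high-throughput format: ERR reporter cells (2,000/well) pre-incubated 6 h, treated 18 h at 37 C with compounds in DMSO alongside positive and negative controls, then read by ONE-Glo luminescence.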

The nature of experiment [11]: qHTS assay to identify small molecule agonists of the estrogen related receptor (ERR) signaling pathway from Tox21 library (AID 1224849; calls by dose curve; further: nearly all actives have a fitted effect of over 15% in size). The note with it: ERR reporter cell line, ONE-Glo luciferase, 18 h; at 92.4 µM (top of the series). In short, it runs like this: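 Reporter cells (ERR, NTP source) treated with Tox21 10K compounds 18 h, 37 C. Readout: ONE-Glo luminescence, 30 min RT.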

Experiment [12] in a line: qHTS RealTime-Glo MT Cell Viability Assay in HepG2 cells - 24 hour (AID 1224867). Further: nearly all actives have a fitted effect of over 50% in size. Further: potency means the concentration at half of the fitted maximal effect. In short, it runs like this: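 HepG2 suspension premixed with RealTime-Glo reagents is plated at 600 cells per well and left 5 h at 37 C/5% CO2. Compounds in DMSO then go in, and bioluminescence reflecting viable cell number is recorded over 40 h.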
The nature of experiment [13]: qHTS RealTime-Glo MT Cell Viability Assay in HEK293 cells - 32 hour (AID 1224868). Further: nearly all actives have a fitted effect of over 50% in size. Further: potency means the concentration at half of the fitted maximal effect. In short, it runs like this: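 Reads taken at 0, 8, 16, 24, 32 and 40 h from the same wells. HEK293 cells (600/well) carried RealTime-Glo reagents from seeding, with compound added after a 5 h settle at 37 C.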
Experiment [14] can be described thus: A CellTox Green Cytotoxicity Assay to monitor cytotoxicity in HEK293 cells - 0 hour (AID 1224869). Further: nearly all actives have a fitted effect of over 50% in size. Further: potency means the concentration at half of the fitted maximal effect. In short, it runs like this: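 Homogeneous no-lysis format: HEK293 cell suspension mixed with CellTox Green reagent, seeded, incubated 5 h at 37 C/5% CO2, then dosed by pintool with compound in DMSO.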
Experiment [15] is described as follows: qHTS RealTime-Glo MT Cell Viability Assay in HepG2 cells - 40 hour (AID 1224870). Further: nearly all actives have a fitted effect of over 50% in size. Further: potency means the concentration at half of the fitted maximal effect. In short, it runs like this: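 HepG2 cells (600/well) mixed with RealTime-Glo MT reagent, settled 5 h at 37 C/5% CO2 before compound addition. Nonlytic NanoLuc luminescence from viable-cell prosubstrate reduction read repeatedly during 40 h treatment at 37 C.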
Experiment [16] is described as follows: qHTS assay to identify small molecule agonists of the constitutive androstane receptor (CAR) signaling pathway - cell viability counter screen (AID 1224836). Further: nearly all actives have a fitted effect of over 45% in size. In a few lines:
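HepG2-CYP2B6-hCAR, 2500 cells/well, 4 h pre-incubation; cpd 15 conc + PK11195 0.75 uM final; 23 h, 37 C/5% CO2; CellTiter-Fluor, fluorescence.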

The nature of experiment [17]: qHTS assay to identify small molecule antagonists of the constitutive androstane receptor (CAR) signaling pathway - cell viability counter screen (AID 1224837). Further: nearly all actives have a fitted effect of over 45% in size. Further: potency means the concentration at half of the fitted maximal effect. In short, it runs like this: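 In quantitative HTS format, compounds at 15 concentrations were applied to HepG2 cells double-transfected with hCAR and CYP2B6-2.2kb under 50 nM CITCO stimulation; live-cell protease activity was read after 23 hr via CellTiter-Fluor.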

Experiment [18] has as its target Nuclear receptor subfamily 1 group I member 3 (Homo sapiens) (UniProt Q14994). Put plainly: qHTS assay to identify small molecule antagonists of the constitutive androstane receptor (CAR) signaling pathway (AID 1224838). Further: nearly all actives have a fitted effect of over 40% in size. In short, it runs like this:
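CITCO-stimulated (50 nM final) HepG2 cells stably transfected with hCAR and CYP2B6-2.2kb luciferase were exposed to compounds at 15 concentrations for 24 h at 37 C/5% CO2. A luciferase reagent was added and luminescence recorded after 30 min.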

Experiment [19] addresses Thyrotropin receptor (Homo sapiens) (UniProt P16473). In words: qHTS assay to identify small molecule agonists of the thyroid stimulating hormone receptor (TSHR) signaling pathway (AID 1224843; calls by dose curve; further: nearly all actives have a fitted effect of over 45% in size; further: potency means the concentration at half of the fitted maximal effect). In a few lines:
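Agonist-mode screen: TSHR HEK293 cells received test chemicals for half an hour at room temperature, then HTRF cAMP detection reagents for one hour prior to fluorescence measurement. Each chemical ran as a 15-concentration series, triplicated.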

The record followed here is PubChem BioAssay (Tox21).

Several values for one entry are separate records, joined by “and”; a condition that tells them apart may be missing. Identical values can stand only once. Records with an inconclusive call do not appear. A structure can be active in one record and inactive in another. Activity calls are given as the source filed them. Unless noted, the call rests on the fitted dose curve; in most records, active means well fitted curve in the direction sought with a large enough effect in the repeat runs; inconclusive means weak or mixed curves; inactive means no such curve, though single readings can be large; an effect the other way counts as inactive or inconclusive.
On the % scale 0 is the no-effect control and ±100 the full control effect.

Luciferin 4-monooxygenase (Photinus pyralis), sequence (P08659 whole entry, looked up): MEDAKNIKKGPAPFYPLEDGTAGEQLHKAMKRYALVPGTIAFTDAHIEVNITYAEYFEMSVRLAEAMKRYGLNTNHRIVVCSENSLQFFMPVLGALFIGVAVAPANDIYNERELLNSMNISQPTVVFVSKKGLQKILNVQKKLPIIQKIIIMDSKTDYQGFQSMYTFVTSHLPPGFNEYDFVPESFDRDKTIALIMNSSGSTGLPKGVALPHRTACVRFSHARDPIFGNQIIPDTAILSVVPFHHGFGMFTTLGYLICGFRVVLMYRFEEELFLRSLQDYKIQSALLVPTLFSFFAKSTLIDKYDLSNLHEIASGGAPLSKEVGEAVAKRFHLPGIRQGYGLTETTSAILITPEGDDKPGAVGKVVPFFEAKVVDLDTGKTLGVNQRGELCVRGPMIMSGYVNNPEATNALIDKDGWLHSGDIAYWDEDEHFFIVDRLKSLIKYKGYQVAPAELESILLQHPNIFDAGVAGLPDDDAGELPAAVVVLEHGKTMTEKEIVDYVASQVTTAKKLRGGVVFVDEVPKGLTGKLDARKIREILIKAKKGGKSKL
Thyrotropin receptor (Homo sapiens), sequence (P16473 whole entry, looked up): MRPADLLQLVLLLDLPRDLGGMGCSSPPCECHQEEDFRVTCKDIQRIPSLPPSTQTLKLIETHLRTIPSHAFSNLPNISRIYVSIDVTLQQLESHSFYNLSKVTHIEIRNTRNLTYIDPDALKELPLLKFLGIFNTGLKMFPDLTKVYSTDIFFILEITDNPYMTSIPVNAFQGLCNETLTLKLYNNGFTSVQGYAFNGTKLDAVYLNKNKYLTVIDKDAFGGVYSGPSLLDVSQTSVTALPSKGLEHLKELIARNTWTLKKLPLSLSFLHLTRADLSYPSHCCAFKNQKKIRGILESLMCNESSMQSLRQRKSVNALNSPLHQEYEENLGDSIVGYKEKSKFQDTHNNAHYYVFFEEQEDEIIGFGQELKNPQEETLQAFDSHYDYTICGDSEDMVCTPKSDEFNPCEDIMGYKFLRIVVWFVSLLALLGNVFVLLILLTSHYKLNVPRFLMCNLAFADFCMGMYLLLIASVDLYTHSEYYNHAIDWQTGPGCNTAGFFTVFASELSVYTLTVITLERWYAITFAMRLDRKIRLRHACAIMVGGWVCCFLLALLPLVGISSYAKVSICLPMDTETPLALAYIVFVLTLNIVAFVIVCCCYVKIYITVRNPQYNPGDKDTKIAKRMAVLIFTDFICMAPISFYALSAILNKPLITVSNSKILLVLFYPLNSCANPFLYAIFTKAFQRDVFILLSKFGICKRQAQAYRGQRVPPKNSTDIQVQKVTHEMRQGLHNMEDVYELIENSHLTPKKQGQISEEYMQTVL
Nuclear receptor subfamily 1 group I member 3 (Homo sapiens), sequence (Q14994 whole entry, looked up): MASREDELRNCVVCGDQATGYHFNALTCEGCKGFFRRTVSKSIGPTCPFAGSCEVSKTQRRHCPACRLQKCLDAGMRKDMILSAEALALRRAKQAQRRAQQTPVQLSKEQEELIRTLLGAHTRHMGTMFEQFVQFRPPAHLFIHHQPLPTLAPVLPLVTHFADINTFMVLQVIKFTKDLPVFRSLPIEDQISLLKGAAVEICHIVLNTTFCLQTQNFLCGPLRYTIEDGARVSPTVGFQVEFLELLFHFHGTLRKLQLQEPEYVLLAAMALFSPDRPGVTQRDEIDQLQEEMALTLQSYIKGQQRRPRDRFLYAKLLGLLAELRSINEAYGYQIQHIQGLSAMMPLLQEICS

On to `NCCOCCO`, for which the Potency result in experiment [1], in experiment [2], in experiment [3], in [4], in experiment [5] and in experiment [6] was “inactive” in each case. Besides, the Potency entry in [7], in experiment [9], in experiment [10], in experiment [12], in [13] and in experiment [14] was “inactive” in each case. In addition, the Potency result in experiment [15] was “inactive”. Besides, in [8], the molecule was called inactive. Also, the activity change, positive = activation in experiment [11] was -2.16% (inactive) and 1.44% (inactive).

Take `Nc1ccc2c(c1)C(=O)c1ccccc1C2=O`: the Potency in experiment [2] was 2.78 µM (active) and 2.52 µM (active); in experiment [9], 98.9 µM (active) and inactive. Besides, the Potency entry in experiment [16], in experiment [17], in experiment [18], in experiment [3], in experiment [6] and in experiment [7] was “inactive” each time. The Potency entry in experiment [12], in [13], in experiment [14] and in [15] was “inactive” in each case. The molecule was called inactive in experiment [8].

Turning to `CC(C)[C@@H]1CC[C@@H](C)CC1=O`, the Potency entry in experiment [1], in [2], in experiment [17], in [3], in [19] and in experiment [6] was “inactive” throughout. Further, the Potency entry in experiment [7], in [9], in [12], in [13], in experiment [14] and in [15] was “inactive” each time. Besides, the molecule was classed as inactive in experiment [8].

Regarding `O=C(CCCN1CCC(O)(c2ccc(Cl)cc2)CC1)c1ccc(F)cc1`, the Potency in [1] is 61.1 µM (active) and inactive; in [17], 54.5 µM (active); in [3], 54.5 µM (active) and inactive; in [12] it was 49 µM (active) and inactive; in experiment [13] it was 17.4 µM (active) and 8.49 µM (active); in experiment [15] it was 54.9 µM (active) and inactive. The Potency result in experiment [19], in experiment [6], in experiment [7], in experiment [9] and in experiment [14] was “inactive” throughout.

Regarding `O=Cc1ccccc1C=O`, the Potency was 54.5 µM (active) and inactive in experiment [1]; 38.6 µM (active) and inactive in [19]; 38.9 µM (active) and inactive in [15]. For the same molecule, the Potency result in experiment [2], in experiment [3], in experiment [6], in experiment [7], in [9] and in experiment [12] was “inactive” throughout. Also, the Potency result in experiment [13] and in experiment [14] was “inactive” throughout. In addition, in experiment [8], the molecule was classed as inactive.

Turning to `COc1ccc(-c2coc3cc(O)cc(O)c3c2=O)cc1`, the Potency in [2] was 6.38 µM (active) and 5.03 µM (active); in experiment [9], 36 µM (active); in experiment [13], 44 µM (active) and 49 µM (active). Also, the Potency result in [16], in [17], in experiment [18], in [3], in [19] and in experiment [6] was “inactive” in each case. For the same molecule, the Potency result in experiment [7], in experiment [12], in [14] and in experiment [15] was “inactive” throughout.

`CCCCCC1C(=O)CCC1CC(=O)OC` (stereo not given): the Potency entry in experiment [1], in experiment [2], in experiment [3], in experiment [4], in experiment [5] and in [19] was “inactive” throughout. Further, the Potency result in experiment [6], in [7], in experiment [9], in experiment [10], in [12] and in experiment [13] was “inactive” in each case. Also, the Potency result in experiment [14] and in experiment [15] was “inactive” each time. Moreover, the outcome in experiment [8] was inactive. In addition, in experiment [11], the activity change, positive = activation was 0.33% (inactive) and 0.3% (inactive).

Regarding `Nc1ccc(N)c(Cl)c1`, the Potency is 61 µM (active) and 54.5 µM (active) in experiment [1]; 68.5 µM (active) and 54.5 µM (active) in experiment [10]; “inactive and 38.9 µM (active)” in [14]. For the same molecule, the Potency entry in [2], in [17], in [18], in experiment [6], in [12] and in experiment [13] was “inactive” throughout. The Potency entry in experiment [15] was “inactive”. The molecule was called inactive in [8]. The activity change, positive = activation in [11] was -59.7% (inactive) and -39% (inactive).
